Assay results taken from PubChem BioAssay (Tox21).
Records with an inconclusive call do not appear. Active and inactive are the calls of the source. Unless noted, the call rests on the fitted dose curve; in most records, active means well fitted curve in the direction sought with a large enough effect in the repeat runs; inconclusive means weak or mixed curves; inactive means no such curve, though single readings can be large; an effect the other way counts as inactive or inconclusive.

Key:
[1] = qHTS assay to identify small molecule antagonists of the estrogen related receptor (ERR) signaling pathway - cell viability counter screen (AID 1224818); further: potency means the concentration at half of the fitted maximal effect
Method in brief: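 Fluorescence from CellTiter-Fluor, read 30 min after reagent addition at 37 C, measured viability of ERR cells exposed to compounds for 17.5 h. Cells had settled 6 h before dosing.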

[2] = qHTS assay to identify small molecule antagonists of the estrogen related receptor (ERR) signaling pathway (AID 1224819; further: nearly all actives have a fitted effect of over 50% in size; further: potency means the concentration at half of the fitted maximal effect)
Method in brief: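 Luminescence readout (One-Glo, 30 min, RT) of ERR cell line after 18 h compound exposure at 37 C; cells seeded 2,000/well, pre-incubated 6 h, compounds pinned from DMSO stocks.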

[3] = qHTS assay to identify small molecule agonists of the estrogen related receptor (ERR) signaling pathway (AID 1224820); further: potency means the concentration at half of the fitted maximal effect
Method in brief: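 Following a 6 h settling period, 2,000 ERR cells per well receive DMSO-dissolved compounds by pin tool and incubate 18 h at 37 C; agonist activity is scored from One-Glo luminescence read 30 min post-addition.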

[4] = test system: estrogen-related receptor alpha (ERRalpha) with PGC-1alpha coactivator, human; assay: qHTS assay to identify small molecule antagonists of the estrogen related receptor signaling pathway with the pleiotropic PPARgamma coactivator (PGC) (AID 1224821; calls by dose curve; further: nearly all actives have a fitted effect of over 50% in size; further: potency means the concentration at half of the fitted maximal effect)
Method in brief: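 Screening used NTP's PGC/ERR cells, dosed via pin tool with compound in DMSO alongside positive and negative controls. After 18 h at 37 C, One-Glo reagent sat 30 min at room temperature before luminescence detection.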

[5] = qHTS assay to identify small molecule antagonists of the estrogen related receptor signaling pathway with the pleiotropic PPARgamma coactivator (PGC) cell viability counter screen (AID 1224822; further: series mostly up to about 46 µM)
Method in brief: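 Fluorescence read-out of CellTiter-Fluor after 30 min at 37 C; PGC/ERR cells, 2,000 per well, had been exposed to DMSO-dissolved compounds for 17.5 h following a 6 h pre-incubation.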

[6] = qHTS assay to identify small molecule agonists of the estrogen related receptor signaling pathway with the pleiotropic PPARgamma coactivator (PGC) (AID 1224823); further: potency means the concentration at half of the fitted maximal effect
Method in brief: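 In this quantitative high-throughput screen, an 18 h, 37 C treatment of PGC/ERR cells with compounds in DMSO preceded a One-Glo luminescence read taken after 30 min at room temperature.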

[7] = qHTS assay to identify small molecule antagonists of the estrogen related receptor (ERR) signaling pathway from Tox21 library - cell viability counter screen (AID 1224834); further: potency means the concentration at half of the fitted maximal effect; nearly all actives have a fitted effect of over 30% in size
Method in brief: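 Multiplexed viability counter screen in ERR cells: 17.5 h compound exposure at 37 C, CellTiter-Fluor added, 30 min at 37 C/5% CO2, fluorescence read.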

[8] = target: Luciferin 4-monooxygenase (Photinus pyralis) (UniProt P08659); assay: qHTS assay to identify small molecule inhibitors of firefly luciferase (AID 1224835); further: potency means the concentration at half of the fitted maximal effect; nearly all actives have a fitted effect of over 25% in size
Luciferin 4-monooxygenase (Photinus pyralis), sequence (P08659 whole entry, looked up): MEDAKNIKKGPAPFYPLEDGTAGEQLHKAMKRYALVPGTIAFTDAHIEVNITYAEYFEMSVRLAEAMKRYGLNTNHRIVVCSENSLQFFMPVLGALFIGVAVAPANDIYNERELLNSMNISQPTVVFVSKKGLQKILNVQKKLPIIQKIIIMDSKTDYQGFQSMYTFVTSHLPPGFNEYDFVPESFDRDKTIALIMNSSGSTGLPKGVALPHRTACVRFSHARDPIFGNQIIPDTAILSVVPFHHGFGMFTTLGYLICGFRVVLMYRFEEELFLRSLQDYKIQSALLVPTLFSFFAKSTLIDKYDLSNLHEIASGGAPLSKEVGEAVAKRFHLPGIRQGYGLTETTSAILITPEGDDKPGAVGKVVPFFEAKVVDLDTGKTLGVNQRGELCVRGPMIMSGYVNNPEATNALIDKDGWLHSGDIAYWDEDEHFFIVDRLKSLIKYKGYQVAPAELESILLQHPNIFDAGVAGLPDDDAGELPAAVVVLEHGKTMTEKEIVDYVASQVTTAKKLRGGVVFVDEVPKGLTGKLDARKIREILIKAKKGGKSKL
Method in brief: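 Inhibition of purified Photinus luciferase is measured by luminescence. Substrate levels (D-luciferin, ATP) sit at their KM values. Each compound is tested in a concentration series.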

[9] = target: Nuclear receptor subfamily 1 group I member 3 (Homo sapiens) (UniProt Q14994); assay: qHTS assay to identify small molecule agonists of the constitutive androstane receptor (CAR) signaling pathway (AID 1224839);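 further: HepG2 cells stably carrying human CAR and a CYP2B6 luciferase reporter; series mostly up to about 92 µM; nearly all actives have a fitted effect of over 15% in size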
Nuclear receptor subfamily 1 group I member 3 (Homo sapiens), sequence (Q14994 whole entry, looked up): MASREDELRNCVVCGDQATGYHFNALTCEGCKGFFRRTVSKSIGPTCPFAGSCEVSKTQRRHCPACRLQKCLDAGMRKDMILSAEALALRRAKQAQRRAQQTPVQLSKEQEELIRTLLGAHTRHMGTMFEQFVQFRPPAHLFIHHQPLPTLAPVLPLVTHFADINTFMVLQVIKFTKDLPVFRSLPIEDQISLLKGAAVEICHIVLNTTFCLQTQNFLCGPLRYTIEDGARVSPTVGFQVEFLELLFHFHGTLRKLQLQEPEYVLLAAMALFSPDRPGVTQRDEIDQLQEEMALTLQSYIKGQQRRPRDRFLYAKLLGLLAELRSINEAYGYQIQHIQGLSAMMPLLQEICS
Method in brief: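 HepG2 cells stably co-transfected with hCAR and a CYP2B6-2.2kb luciferase reporter; compounds at 15 concentrations with 0.75 uM PK11195 present. After 24 hr at 37 C, luciferase read by ONE-Glo luminescence.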

[10] = qHTS assay to identify small molecule antagonists of the estrogen related receptor signaling pathway with the pleiotropic PPARgamma coactivator (PGC) from Tox21 10K library (AID 1224841; call rule not given here; further: potency means the concentration at half of the fitted maximal effect; actives are mostly falling curves and most rising ones were filed inactive; nearly all actives have a fitted effect of over 50% in size)
Method in brief: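 Luminescence read-out (One-Glo luciferase reagent, 30 min at room temperature) from PGC/ERR cells exposed to DMSO-dissolved test compounds for 18 h at 37 C; cells, 2,000 per well, had been preincubated 6 h before compound transfer.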

[11] = qHTS assay to identify small molecule agonists of the hypoxia (HIF-1) signaling pathway (AID 1224846; active means well fitted activation curve with a large enough effect in the signal ratio in the repeat runs, not every such curve was filed as active; the % refers to the signal ratio)
Method in brief: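 Beta-lactamase FRET read-out (CCF4-AM substrate) from ME-180 cells carrying an HRE-driven bla reporter, after 17 hrs compound exposure at 37C/5% CO2. Cells were seeded at 2,000 per well in 0.5% dialyzed FBS medium and preincubated 5 hrs.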

Measured: Potency

OCC1NCC(O)C(O)C1O (configuration not stated)
inactive: [1] | [2] | [3] | [4] | [5] | [6]

Cn1c(=O)c2c(nc(/C=C/c3cccc(Cl)c3)n2C)n(C)c1=O
inactive: [1] | [2] | [3] | [4] | [6]

Brc1c(Br)c(Br)c2[nH]cnc2c1Br
active: [2] 19.6 µM | [4] 6.94 µM
inactive: [1] | [3] | [6]

COc1cc(SC)ccc1C(=O)N1CCC(Cc2ccccc2)CC1
inactive: [1] | [3] | [5] | [6]
active: [2] 20.3 µM

Oc1cc(O)cc(/C=C/c2ccc(O)c(O)c2)c1
inactive: [1] | [2] | [5]
active: [3] 8.41 µM | [6] 18.1 µM

Cn1cnc2c(NCc3ccccc3)nc(NCCO)nc21
inactive: [1] | [2] | [4] | [5] | [6]

N[C@H](CCCP(=O)(O)O)C(=O)O
inactive: [1] | [2] | [4] | [5] | [6]

NC(=Nc1ccccc1)NC(=O)c1nc(Cl)c(N)nc1N
inactive: [1] | [2] | [4] | [5] | [6]

CO[C@H]1O[C@@H]2O[C@]3(C)CC[C@@H]4[C@@H](C)CC[C@H]([C@H]1C)[C@]24OO3
active: [2] 0.531 µM
inactive: [1] | [3] | [5] | [6]

CCCC(=O)c1cc(O)c(O)cc1O
inactive: [1] | [2] | [3] | [4] | [6] | [9] | [11]
active: [7] 43.3 µM | [8] 31.7 µM | [10] 61.1 µM

Clc1ccc2c(N3CCN(CCCN4CCN(c5ccnc6cc(Cl)ccc56)CC4)CC3)ccnc2c1
inactive: [1] | [2] | [3] | [5] | [6]

CN1C2CCC1CC(OC(c1ccccc1)c1ccccc1)C2 (configuration not stated)
inactive: [1] | [2] | [3] | [6]

CC[C@H](NC(=O)c1c(C)c(-c2ccccc2)nc2ccccc12)c1ccccc1
active: [2] 22 µM
inactive: [1] | [3] | [5] | [6]

COc1ccc(Br)cc1S(=O)(=O)NC(=O)/C=C/c1ccccc1Cc1ccc2ccccc2c1
inactive: [1] | [2] | [4] | [5] | [6]

Cc1cc(N)c2ccccc2[n+]1CCCCCCCCCC[n+]1c(C)cc(N)c2ccccc21
active: [2] 0.722 µM
inactive: [1] | [3] | [5] | [6]

CC1CN(S(=O)(=O)c2cccc3cnccc23)CCN1 (configuration not stated)
inactive: [1] | [2] | [3] | [5] | [6]

CC(=O)[C@H]1CCC2C3CC=C4C[C@@H](OS(=O)(=O)O)CC[C@]4(C)C3CC[C@@]21C (some centres not stated)
inactive: [1] | [2] | [4] | [5] | [6]

Oc1ccc2ccccc2c1SSc1c(O)ccc2ccccc12
active: [2] 20.3 µM
inactive: [1] | [3] | [6]

CSc1ccccc1N1CCN(CCCCCC(=O)NC2CCCc3ccccc32)CC1 (configuration not stated)
inactive: [3] | [6]
active: [1] 10.2 µM | [2] 16.2 µM

CCCn1c(=O)c2[nH]c(C3CCCC3)nc2n(CCC)c1=O
inactive: [1] | [2] | [4] | [5] | [6]

O=Nc1ccc2oc(=O)ccc2c1
inactive: [1] | [2] | [4] | [5]

CO/N=C(\C(=O)N[C@@H]1C(=O)N2C(C(=O)O)=C(COC(C)=O)CS[C@H]12)c1csc(N)n1 (stereo in doubt)
inactive: [1] | [2] | [3] | [5]

COc1ccc(NC(=O)/C=C/c2ccc(Cl)cc2)cc1
inactive: [1] | [2] | [4] | [5]

O=C1NC(=O)/C(=C/c2ccc3nccnc3c2)S1
inactive: [1] | [2] | [3] | [5] | [6]

COc1cc(C(O)C(=O)O)ccc1O (configuration not stated)
inactive: [1] | [2] | [4] | [5] | [6]

N[C@H](C(=O)O)[C@H](Cc1ccccc1)C(=O)O
inactive: [1] | [2] | [4] | [5] | [6]

Oc1ccc(-c2nc(-c3ccc(F)cc3)c(-c3ccncc3)[nH]2)cc1
active: [2] 11.4 µM
inactive: [1] | [3] | [6]

C[C@](Cc1ccc(O)c(O)c1)(NN)C(=O)O
inactive: [1] | [2] | [4] | [5]

CN=c1nc(-c2ccccc2)n(-c2ccccc2)s1
inactive: [1] | [2] | [3] | [6]

CC(=O)O[C@H]1Cc2ccccc2N(C(N)=O)c2ccccc21
inactive: [1] | [2] | [4] | [5] | [6]
